Data from PubChem BioAssay (Tox21).
Active and inactive are the calls of the source. The call rests on the fitted dose curve; in most records, active means well fitted activation curve with a large enough effect in the repeat runs; inconclusive means weak or mixed curves; inactive means flat fitted curve, though single readings scatter.

Assay: Caspase-3/7 induction in CHO-K1 cells by small molecules, qHTS assay (AID 1346980); further: nearly all actives have a fitted effect of over 15% in size
Conditions: CHO-K1 caspase-3/7 induction, Caspase-Glo luminescence, 17 h; series mostly up to 92.4 µM
From the text: National Center for Advancing Translational Sciences [NCATS]
NIH Chemical Genomics Center [NCGC]
U.S. Environmental Protection Agency [EPA]
National Institutes of Environmental Health Sciences [NIEHS]
National Toxicology Program [NTP]
Apoptosis is a process of programmed cell death and plays a central role in the development of multicellular organisms. It is a highly regulated process and induces cell death by activating caspases, which are the members of cysteine aspartic acid-specific protease (caspase) family. Caspases involved in apoptosis are classified by their mechanism of action as initiator caspases (caspase-2, -8, -9 and -10) and executioner caspases (caspase-3, -6, and -7). Inhibition of apoptosis results in number of cancers, autoimmune diseases, inflammatory diseases and viral infection. To identify small molecule compounds that induce apoptosis, a homogeneous, luminescent Caspase-Glo 3/7 assay was used. Wild type CHO-K1 cells were used to screen Tox21 libraries for identifying caspase-3/7 activity inducers.
CHO-K1 cells were dispensed at 1,500 per well in 5uL of culture medium into white solid bottom 1536-well plates (Corning Life Sciences, Corning, NY) using a Multidrop Combi (Thermo Scientific, Waltham, MA) dispenser. The assay plates were incubated at 37 C and 5% CO2 for 5hr, and then 23nL of compounds dissolved in DMSO and positive control were transferred using a Pintool station (Wako, San Diego, CA). The assay plates were incubated at 37C and 5% CO2 for 17hr. For caspase-3/7 activity read, 4uL of Caspase-Glo 3/7 reagent (Promega Corporation, Madison, WI) was added to each well of the assay plates using Flying Reagent Dispenser (FRD, Aurora Discovery, San Diego, CA) and incubated the assay plates at room temperature for 30min. The luminescence signal was quantified using a ViewLux plate reader (Perkin Elmer, Shelton, CT).
On the % scale 0 is the no-effect control and ±100 the full control effect.

Compound | outcome | caspase-3/7 activation
Nc1nc(Cl)cc(Cl)n1 | inactive | –
COC(=O)N/N=C/c1c[n+]([O-])c2ccccc2[n+]1[O-] | inactive | –
CCCCN1C(=O)c2ccccc2C1=O | inactive | –
CC(C)C[P+](C)(CC(C)C)CC(C)C | inactive | –
Cc1ccc(NC(N)=O)cc1 | inactive | –
CC/C=C/CCCCCCCCCCOC(C)=O | inactive | –
CN1CCN(C(=O)C2CCCCC2)CC1 | inactive | –
CN(C)c1cc(NC(=O)CNC(C)(C)C)c(O)c2c1C[C@H]1C[C@H]3[C@H](N(C)C)C(=O)C(C(N)=O)=C(O)[C@@]3(O)C(=O)C1=C2O | inactive | –
CCC(C)SSC(C)CC (stereo not given) | inactive | –
Cc1ccc2ccccc2n1 | inactive | –
CCOC(=O)CC(C(C)=O)C(C)=O | inactive | –
CCOCCOCCOC(C)=O | inactive | –
CC(C)(O)c1ccc(C(C)(C)O)cc1 | inactive | –
NCC1CCC(C(=O)Oc2ccc(CCC(=O)O)cc2)CC1 (stereo not given) | inactive | –
NC[C@H]1O[C@H](O[C@H]2[C@H](O)[C@@H](O[C@H]3O[C@H](CO)[C@@H](O)[C@H](N)[C@H]3O)[C@H](N)C[C@@H]2N)[C@H](N)[C@@H](O)[C@@H]1O | – | -0.57% [at 19 µM] (inactive)
CCCCCCCC(=O)N(C)C | inactive | –
CC(=O)O[C@@H]1CC2C3CCc4cc(OC(=O)c5ccccc5)ccc4C3CCC2(C)[C@H]1OC(C)=O (stereo not given in full) | inactive | –
C[n+]1ccccc1/C=N/O | inactive | –
CC/C=C\CCCCCCCCCCOC(C)=O | inactive | –
C=CCON/C(CCC)=C1\C(=O)CC(C)(C)C(C(=O)OC)=C1O | inactive | –

Compound | outcome | caspase-3/7 activation
CC(C)(C)NCC(O)COc1cccc2c1CCC(=O)N2 (stereo not given) | inactive | –
CCC(C)(C)C | inactive | –
Cc1cc(C)c(C)c(C)c1 | inactive | –
CCCOc1ccc(C(=O)OCCN(CC)CC)cc1N | inactive | –
CCCCCCCOC(C)=O | inactive | –
CC1(C)S[C@@H]2[C@H](NC(=O)Cc3ccccc3)C(=O)N2[C@H]1C(=O)O (tested in a mixture with another compound) | inactive | –
CCCCCCCCOCCC#N | inactive | –
C/C=C(\C)C=O | inactive | –
CCCCc1ccc(Cl)cc1 | inactive | –
C=CCCCCCCCCCCCCCC | – | 1.16% [at 19 µM] (inactive)
CCN(CC)CC | inactive | –
CCCC(=O)C(CC)Sc1ccoc1C (stereo not given) | inactive | –
O=C(O)COc1ccc2ccccc2c1 | inactive | –
C[C@@H]1CCC[C@H](C)N1CCCC(O)(c1ccccc1)c1ccccn1 (stereo not given in full) | inactive | –
C=CC(=O)OCCOCCOCC | inactive | –
CC(C)c1cc(C(C)C)cc(C(C)C)c1 | inactive | –
O=C(O)CCCCCCCCCC(=O)O | inactive | –
COC(=O)C(c1ccccc1Cl)N1CCc2sccc2C1 (stereo not given) | inactive | –
Cc1cc(=O)oc2cc(O[C@@H]3SC[C@@H](O)[C@H](O)[C@H]3O)ccc12 | inactive | –
O=c1c(O)c(O)c1=O | inactive | –
